# TAR Tat displ: HIV-1 TAR-Tat binding disruption; actives 0.6% (n = 100,000); AID 1259389; HIV-1 TAR RNA, Tat peptide displacement FRET; stronger effect = higher value; z-score (concentration not given with the values); active = z-score of 3 or more in at least 2 runs
# CDC25B-CDK2 inh: human CDC25B-CDK2/CyclinA binding inhibition; P30305+P24941; HTRF CDC25B-CDK2/CyclinA binding, anti-His/anti-Flag; stronger effect = higher value; z-score (no concentration beside the values); actives 0.72% (n = 94,000); in the data active = z-score above about 3.2
# Active calls of the source: *; x = no result shown. Hits are enriched below; roughly 0.86% of the tested compounds scored in any of these assays.
SMILES,TAR Tat displ,CDC25B-CDK2 inh
Cc1cc(C)cc(NC(=O)NCc2c(-n3cccc3)sc3c2CCCC3)c1,0.31,-0.2
N#CC1=C2SCN(Cc3ccco3)CN2C(=O)CC1c1cccc(OCc2ccccc2)c1 (stereo not drawn),-1.2,3.4*
CCCCSc1nc2c(c(=O)[nH]1)C(c1ccncc1)C(C(=O)OC(C)C)=C(C)N2 (stereo not drawn),1.2,-0.94
CCOc1ccccc1NC(=O)N1c2ccccc2NC2=C(C(=O)CCC2)C1c1cccs1 (stereo not drawn),21*,x
Cc1ccc(C2CC(=O)N3CN(CCc4ccccc4)CSC3=C2C#N)cc1 (stereo not drawn),-0.62,2.7
COc1ccc(-c2noc(N3CCC(C)CC3)n2)cc1,-0.42,x
CC(C)OC(=O)C(C(=O)C(F)(F)F)c1cc(NS(=O)(=O)c2ccc(Br)cc2)c2ccccc2c1O (stereo not drawn),x,19*
Cc1cc(C)c(S(=O)(=O)Nc2cccc(-c3ccc(N4CCOCC4)nn3)c2)c(C)c1,1.4,x
CN(C(=O)c1nn(C)c2c1CSc1ccccc1-2)C1CCCCC1,0.74,-1.5
Cc1ccc(C2CC(c3ccc(NS(C)(=O)=O)cc3)=NN2C(=O)CCCC(=O)O)cc1 (stereo not drawn),0.14,-2.1
CCCN(CCC)C(=O)CN1C(=O)N(c2cc(C)cc(C)c2)C2CS(=O)(=O)CC21 (stereo not drawn),0.07,-0.19
COC(=O)NC1c2ccccc2Oc2ccccc21,0.32,-0.47
Cc1ccc(-c2c(N3CCN(c4cc(C)ccc4C)CC3)c(=O)c2=O)cc1,1.5,x
O=C(NCCCN1CCCC1)C1CCN(c2nn3c(=O)c4c(nc3s2)CCCC4)CC1,1.1,x
N#CC1=C2N=C(N)c3ccccc3N2C2=C(C(=O)CCC2)C1c1c(F)cccc1Cl (stereo not drawn),-6.6,9.3*
Nc1ccc(O)c2c1C(=O)c1c(N)ccc(O)c1C2=O,x,-2.6
CCCCCCCCCCCCCCCCCCN=C(C)N,x,4.5*
O=C(CSc1nc2ccc(NC(=O)c3ccco3)cc2s1)Nc1nccs1,0.7,0.57
CCOc1cc(CNc2ccc(O)cc2)cc(Br)c1OCc1cccs1,-6.5,-0.71
COc1ccc(-n2c(=O)[nH]c(=O)c3sc(N)nc32)cc1,7.3*,0.15
COc1ccc(C2CC(=O)N3CN(C)CSC3=C2C#N)c(OC)c1 (stereo not drawn),-1.3,5.2*
Cn1c(=O)c2c(-c3ccccc3Br)n(-c3ccccc3N)cc2n(C)c1=O,2.5,0.87
O=c1[nH]c2ccc(NCc3ccc(-c4ccccc4F)o3)cc2[nH]1,-1.2,4.7*
CCCNC(=S)Nc1ccc(Cl)cc1,x,-0.64
Cc1sc2ncn(CC(=O)N3CCOCC3)c(=O)c2c1S(=O)(=O)N1CCOCC1,2.3,-1.5
SMILES,TAR Tat displ,CDC25B-CDK2 inh
Cc1ccnc(Nc2nc(-c3ccc(O)cc3)cs2)c1,0.86,0.67
Cc1nnc(NCC2CC2)c2c1nnn2Cc1ccccc1Cl,2.4,-2.2
CCOC(=O)CCc1c(C)nn(-c2ccc(N3CCCC3)nn2)c1C,0.79,-1.4
COC(=S)Nc1cccc(C(F)(F)F)c1,x,-1.8
COc1cc(C)c2c(c1C=O)Oc1c(c(C)c(O)c3c1C(O)OC3=O)OC2=O (stereo not drawn),0.93,x
Cc1ccc(-c2cc3c4c(C)n(Cc5ccc6c(c5)OCO6)c(C)c4c(C)nn3c2)o1,35*,23*
O=c1cc(-c2cccnc2)nc2cc(-c3ccco3)[nH]n12,x,19*
Cn1c(SCC(=O)Nc2ccc3[nH]c(=O)[nH]c3c2)nnc1-c1ccccc1,0.78,-0.17
Fc1ccc(NC(=S)Nc2cccc3c(NC(=S)Nc4ccc(F)cc4)cccc23)cc1,x,18*
CC(=O)N1CCOc2ccc(S(=O)(=O)N3CCC(C(=O)NC4CCC(C)CC4)CC3)cc21 (stereo not drawn),3.6,x
Clc1ccc(CCNc2cc(-c3ccccc3)nc3nncn23)cc1,-0.75,-2.1
CCCc1nnc2sc(NC(=O)C3CCCCC3)nn12,-0.12,-1.1
CCOC(=O)C1=CS/C(=C2/C(=S)C(C)(C)Nc3cc(C)ccc32)S1,1,-3.3
N#CC1=C2SCN(Cc3ccccc3)CN2C(=O)CC1c1cccs1 (stereo not drawn),-0.52,5.2*
CSc1nc(SCC(N)=O)c2c3c(sc2n1)COC(C)(C)C3,-1.6,-17
CCn1nc(C)c(CCNC(=O)CCc2c(C)nn(-c3ccc(N4CCCC4)nn3)c2C)c1C,-0.97,x
COc1ccc(-c2nc(=S)c3c([nH]2)Oc2ccccc2C3)cc1OC,1.6,0.7
Cc1ccc(-c2csc(Nc3ccc(S(N)(=O)=O)cc3)n2)cc1,2,-0.94
c1ccc2c(-c3ccncc3)c[nH]c2c1,0.71,x
O=C(OCc1cc(=O)n2ccsc2n1)c1ccco1,1.5,x
COc1ccc2c(c1)c(=O)oc1cc(OCC(=O)OC(C)(C)C)ccc12,x,-9.4
O=c1[nH]c(=S)[nH]c2sc3c(c12)CCCC3,x,-3.3
Cc1ccc2nc(-c3ccccc3)[nH]c2c1,x,-0.73
COc1ccc(OC)c(CN2CCN(Cc3ccc4c(c3)OCO4)CC2)c1,0.34,-0.45
NC(CO)C(=O)NNCc1ccc(O)c(O)c1O (stereo not drawn),13*,-1.5
SMILES,TAR Tat displ,CDC25B-CDK2 inh
CN1CCN(c2cc(Nc3ccc(N(C)C)cc3)c3c4c(onc24)-c2ccccc2C3=O)CC1,-1.2,-0.4
O=C1C=C(NCc2ccco2)CC(c2ccccc2)C1 (stereo not drawn),0.24,-1.2
CC(C)N1CCC2(CC1)N=C(c1ccc3c(c1)OCO3)CC(c1cc(Br)ccc1O)N2 (stereo not drawn),x,-0.2
COc1cc(C=C2C(=O)c3ccccc3C2=O)ccc1OC(=O)c1ccco1,x,1.4
O=C(Oc1cc(OC(=O)c2ccccc2)c2c(c1)O[C@H](c1ccc(OC(=O)c3ccccc3)c(OC(=O)c3ccccc3)c1)[C@@H](OC(=O)c1ccccc1)C2)c1ccccc1,-0.12,x
O=C(/C=C/c1cccs1)NC(=S)Nc1ccccc1,x,8.3*
Cc1cc(C)nc(Nc2nc(-c3ccc(O)c(O)c3)cs2)n1,29*,1.1
CC(C)c1ccc(C2=CC(c3ccc(F)cc3)n3ncnc3N2)cc1 (stereo not drawn),-1.5,x
Cc1c(C(=O)O)sc2ncnc(N3CCN(c4ccccc4)CC3)c12,29*,x
Cc1cc2c3c([nH]c2cc1S(=O)(=O)Nc1ccc(S(N)(=O)=O)cc1)CCCC3=O,11*,x
O=C(NCc1ccc2c(c1)OCO2)c1ccc2nc(-c3ccco3)c(-c3ccco3)nc2c1,60*,x
O=c1cc(-c2ccc(O)c(O)c2)oc2cc(O)c([C@@H]3O[C@H](CO)[C@@H](O)[C@H](O)[C@H]3O)c(O)c12,26*,x
CCCn1c2ccccc2c2cnn(CC(=O)N(CC)c3cccc(Cl)c3)c(=O)c21,1.8,x
Cc1c(C(=O)O)sc2ncnc(Nc3ccccc3F)c12,21*,x
C(=C\CSc1ccccn1)/CSc1ccccn1,x,-1.3
CCC(C(=O)Nc1cccc(F)c1)n1nc(C)c2sc3ccccc3c2c1=O (stereo not drawn),2.6,-1.5

# Source: PubChem
